HP1b chromo inh – HTS for Inhibitors of HP1-beta Chromodomain Interactions with Methylated Histone Tails | hit rate 0.56% among 390,000 | Potency, µM (titrated, usually from 114 µM), without a hit: at the top dose activity change, negative = inhibition, usual class: inhibitors | AlphaScreen HP1-beta / biotin-H3K9me3 peptide binding; note: potency is the fitted concentration of half-maximal effect; nearly all actives have a fitted effect of over 70% in size
Target sequence (P83916 whole entry, looked up): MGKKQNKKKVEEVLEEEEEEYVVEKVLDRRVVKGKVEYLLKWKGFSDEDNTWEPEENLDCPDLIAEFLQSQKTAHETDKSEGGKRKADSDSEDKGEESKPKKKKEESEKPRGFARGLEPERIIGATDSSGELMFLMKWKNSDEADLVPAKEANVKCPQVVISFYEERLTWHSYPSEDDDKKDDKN
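HP1-beta protein (50 nM final) preincubated 30 min at room temperature with biotinylated H3(1-18)K9me3 peptide (50 nM) in PBS pH 7.4, 0.01% Tween-20, then compound added for 30 min. AlphaScreen streptavidin donor/nickel chelate acceptor beads (10 ug/mL final), 30 min dark, luminescence read.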
CtBP-E1A inh – qHTS Assay for Inhibitors of the CtBP/E1A Interaction; CtBP / adenovirus E1A interaction (AlphaScreen); AlphaScreen GST-E1A/His-CtBP binding, 1536-well; active compounds read low; activity change, % (no concentration beside the values); hit rate 0.49% among 340,000; AID 651724, 2012; in the data active = activity change below about -65%; inconclusive = mostly about -30% to -63%; note: % is set by controls: 0 for no effect and ±100 for the full control effect
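Steps: dispense buffer (Tris pH 8.0, NaCl 300 mM, TCEP 1 mM, BSA, Tween 20); add 5X protein mix (GST-E1A, His-CtBP, 125 nM each); pin 23 nL compound; 2 h at 37 °C, dark; add 5X beads (50 ug/mL); 1 h; read.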
BAZ2B block – qHTS Assay for Inhibitors of BAZ2B; AlphaScreen BAZ2B-H3K14Ac peptide displacement; Potency, µM (titrated, usually from 114 µM), for inactives: top-dose activity change, negative = inhibition, hits mostly inhibitors; hit rate 4.4% among 360,000; AID 504333, 2011; note: potency is the fitted concentration of half-maximal effect; % is set by controls: 0 for no effect and ±100 for the full control effect; nearly all actives have a fitted effect of over 60% in size
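BAZ2B (50 nM) with biotin-H3(5-23)K14Ac peptide (50 nM) in PBS pH 7.4, 0.01% Tween-20, preformed 30 min, then compound 30 min at room temperature; top concentration 110uM. AlphaScreen streptavidin donor/nickel chelate acceptor beads (10 ug/mL final), 20 min dark, signal read.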
JMJD2A Tudor inh – qHTS Assay for Inhibitors of JMJD2A-Tudor Domain; Lysine-specific demethylase 4A (Homo sapiens), O75164; AID 504339, 2011; AlphaScreen JMJD2A-Tudor / H3K4me3 peptide binding; hit rate 4.4% among 390,000; Potency, µM (titrated, usually from 114 µM), for inactives: at the top dose activity change, negative = inhibition, actives largely listed as inhibitors; note: potency is the fitted concentration of half-maximal effect; % is set by controls: 0 for no effect and ±100 for the full control effect; nearly all actives have a fitted effect of over 50% in size
TDP1 block – qHTS Assay for Inhibitors of Tyrosyl-DNA Phosphodiesterase (TDP1) | Potency, µM (series often up to 130 µM), for the others: top-dose activity change, negative = inhibition, most hits filed as inhibitors | AID 485290, 2010 | recombinant TDP1, AlphaScreen DNA substrate cleavage | hit rate 0.28% among 350,000; note: potency is the fitted concentration of half-maximal effect; % is set by controls: 0 for no effect and ±100 for the full control effect; nearly all actives have a fitted effect of over 40% in size
Target sequence (Q9NUW8 whole entry, looked up): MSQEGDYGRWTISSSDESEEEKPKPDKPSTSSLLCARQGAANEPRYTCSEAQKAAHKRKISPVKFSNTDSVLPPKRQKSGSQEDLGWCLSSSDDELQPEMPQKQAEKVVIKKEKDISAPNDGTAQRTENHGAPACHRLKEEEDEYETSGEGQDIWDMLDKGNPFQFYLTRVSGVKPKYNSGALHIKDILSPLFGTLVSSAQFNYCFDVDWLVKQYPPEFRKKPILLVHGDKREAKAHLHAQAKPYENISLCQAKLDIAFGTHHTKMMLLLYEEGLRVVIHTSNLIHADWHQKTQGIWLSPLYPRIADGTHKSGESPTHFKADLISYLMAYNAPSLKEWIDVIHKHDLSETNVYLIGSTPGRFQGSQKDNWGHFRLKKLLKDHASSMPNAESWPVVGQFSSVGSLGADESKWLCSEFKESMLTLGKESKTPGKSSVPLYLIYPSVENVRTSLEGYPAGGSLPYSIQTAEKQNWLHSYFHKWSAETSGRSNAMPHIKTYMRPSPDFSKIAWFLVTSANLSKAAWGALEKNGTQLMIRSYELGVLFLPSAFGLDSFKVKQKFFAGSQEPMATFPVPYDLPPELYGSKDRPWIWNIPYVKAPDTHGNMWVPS
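Here, a 5' biotin and 3' phosphotyrosine-FITC DNA oligonucleotide reports Tdp1 activity: intact substrate bridges AlphaScreen beads, while cleavage leaves a 3' phosphate and drops signal. All incubations at room temperature.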
Six1-Eya2 inh – qHTS Assay for Inhibitors of the Six1/Eya2 Interaction. AlphaScreen GST-Six1/His-Eya2 binding, biochemical; active compounds read low. activity change, % (no concentration beside the values). Homeobox protein SIX1 (Homo sapiens) + Protein phosphatase EYA2 (Homo sapiens), …. AID 651725, 2012. hit rate 0.56% among 360,000; in the data active = activity change below about -65%; inconclusive = mostly about -30% to -63%; note: % is set by controls: 0 for no effect and ±100 for the full control effect
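AlphaScreen with GST-Six1 and His-Eya2 (5X mix: 250 nM and 500 nM), glutathione donor and nickel acceptor beads; buffer 50 mM Tris pH 8.0, 300 mM NaCl, 1 mM TCEP; 1 h at 37 C in the dark.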
* marks the source's active call; other numbers are inactive results; ? = inconclusive; nt = not tested or not shown; ! = a repeat was not active; [ ] = another dose, or the depositor's remark. Rows were chosen to be rich in hits. Some 5.3% of all compounds tested hit in one or more screens of this group. Unless noted, calls come from the whole dose curve; as a rule, active = well fitted inhibition curve with a large enough effect; inconclusive = small, poorly fitted or top-dose-only effect; inactive = no such curve, though single readings can be large or run the other way.

SMILES	HP1b chromo inh	CtBP-E1A inh	BAZ2B block	JMJD2A Tudor inh	TDP1 block	Six1-Eya2 inh
CC(N=Cc1cc([N+](=O)[O-])ccc1O)c1ccccc1 (stereo unspecified)	24.6%	5.8	nt	-11.4%	3.5%	3.3
COc1ccccc1CNC(=O)c1ccc2c(c1)N(Cc1cc(C)ccc1C)C(=O)c1ccccc1S2	-3.6%	nt	0.5%	-17.4%	10.4%	nt
Cn1c(=O)c2c(nc(Oc3ccccc3Cl)n2Cc2ccc(C#N)cc2)n(C)c1=O	18.8%	nt	nt	-13.0%	-4.7%	nt
COc1ccc(C(=O)c2oc3ccccc3c2NC(=O)COc2cccc(C)c2C)cc1	56.5%	nt	3.0%	13.4%	1.1%	nt
CC(=O)Nc1ccc(S(=O)(=O)NNC(=O)c2ccc3c(c2)OCO3)cc1	23.9%	4.4	15.6%	11.2µM*	-2.4%	8.8
Cc1cccc(N2CCN(S(=O)(=O)c3ccc4c(c3)C(C)(C)C(=O)N4C)CC2)c1C	-18.2%	?	50.1µM*	?	nt	-18.2
CCOC(=O)CSc1nnc(CNC(=O)c2cccs2)n1-c1cccc(C)c1	26.8%	0.1	-0.2%	1.5%	0.0%	-1.5
COc1ccc(CN2C(=O)c3cccnc3C2Nc2cc(Cl)ccc2OC)cc1 (stereo unspecified)	-23.1%	-5.8	25.1µM*	20µM*	nt	-7.5
S=c1c2c(nc3nc[nH]n13)CCC2	26.0%	nt	44.7µM*	6.31µM*	7.5%	-12.5
COc1ccc(N2CC(C(=O)N/N=C/c3cc([N+](=O)[O-])ccc3O)CC2=O)cc1 (stereo unspecified)	46.8%	-77.2*	35.5µM*	79.4µM*	7.9%	-89.6*
C=CCNc1oc(Cc2cccc3ccccc23)nc1C#N	35.1%	5.5	50.1µM*	?	6.5%	-3.5
CC(C)c1ccc(/C=N/N2CCN(c3ccccn3)CC2)cc1	5.9%	-13.9	-23.4%	-27.6%	2.4%	-6.1
C=CCNc1oc(-c2cccc(F)c2)nc1C#N	?	nt	nt	44.7µM*	2.6%	nt
COc1cccc(CNCc2ccco2)c1O	?	4.8	34.7%	17.8µM*	nt	3.1
OC1CCN(Cc2cccc3ccccc23)CC1	?	nt	50.1µM*	79.4µM*	nt	-2.2
O=c1c2sc3ccccc3c2n(Cc2cccc(Cl)c2)c(=O)n1Cc1ccc(F)cc1	41.5%	nt	1.6%	3.8%	6.4%	nt
O=S(=O)(c1ccc(NC(=S)N/N=C/c2ccc(O)c(O)c2)cc1)N1CCOCC1	-14.2%	-27.2	?	?	6.2%	-13.1
COc1ccc(/C=C2\CCc3ccccc3C2=O)cc1OC	3.0%	-21.4	-32.0%	-25.7%	1.0%	-12.1
COc1ccc(CNC(=O)CC(C)n2nc(C)cc2C)cc1 (stereo unspecified)	49.2%	nt	-17.6%	-14.0%	3.2%	nt
COc1ccc(CN2C(=O)C(NC(=O)c3ccccc3OC)(C(F)(F)F)N=C2c2ccccc2)cc1 (stereo unspecified)	30.1%	nt	-19.5%	-14.2%	-4.5%	nt
CCOC(=O)Cc1ccc(NC(=O)NCc2cccn2Cc2ccccc2)cc1	-10.4%	nt	-18.5%	-24.7%	9.7%	nt
ONCc1ccccc1	nt	nt	nt	nt	-1.0%	nt
O=C(Nc1nnc(S(=O)(=O)N2CCCCCC2)s1)c1ccccc1F	50.6%	0.1	10µM*!	39.8µM*!	13.0%	-4.2
CC(C)CN1CCc2nc(Nc3ccc(F)cc3F)ncc2C1	37.5%	nt	-16.9%	-23.8%	3.8%	nt
Cc1cccc(Cl)c1OCCCN1CCOCC1	?	-2.2	?	1.58µM*	4.2%	-11.2
SMILES	HP1b chromo inh	CtBP-E1A inh	BAZ2B block	JMJD2A Tudor inh	TDP1 block	Six1-Eya2 inh
C/C(=N\NC(=O)c1ccc2nc[nH]c2c1)c1ccc([N+](=O)[O-])cc1	nt	nt	10.8%	nt	79.4µM*	nt
CC(C)=NOC[C@@H](O)COCc1ccco1	nt	nt	nt	nt	4.8%[21 µM]	nt
Cc1nc2c(o1)CCc1ccccc1C2N1CCN(C)CC1 (stereo unspecified)	7.1%	-11.4	-36.4%	89.1µM*!	0.0%	18.6
COc1cccc(C2c3c(ncn(-c4ccccc4C#N)c3=N)Oc3ccc4ccccc4c32)c1 (stereo unspecified)	nt	nt	nt	56.2µM*	3.1%	nt
Cc1cc2c(NC(=O)CC(C)(C)CC(=O)O)cccc2nn1	23.9%	nt	50.1µM*	-18.6%	-11.7%	-0.5
COc1ccc(C2Nc3ccccc3C(=O)N2Cc2ccccc2Cl)cc1COc1ccc(NC(C)=O)cc1 (stereo unspecified)	nt	nt	nt	-19.0%	1.3%	nt
Cc1ccc(OC(=O)COc2ccccc2C)c(-n2nc3ccccc3n2)c1	120.5%	27.5	43.3%	62.2%	nt	18.9
CN(c1ccc(C(=O)N2CCOCC2)cc1[N+](=O)[O-])C1CCCCC1	-7.9%	-20.0	50.1µM*	-32.3%	5.9%	-8.9
CCOc1cc(/C=C2\N=C(SC)SC2=O)cc([N+](=O)[O-])c1OC(C)=O	44.7µM*	-12.4	17.8µM*	-11.0%[11.4 µM]	7.7%	-26.0
O=S(=O)(c1ccc(NC(=S)NN=Cc2ccccc2O)cc1)N1CCCCC1	-7.8%	-89.3*	nt	?	nt	-86.3*
c1csc(CNc2ccc3c(c2)OCCO3)c1	3.2%	-0.3	50.1µM*	?	4.6%	11.5
O=C(O)c1ccccc1C(=O)N1N=C2/C(=C/c3cccc([N+](=O)[O-])c3)CCCC2C1c1cccc([N+](=O)[O-])c1 (stereo unspecified)	-5.0%	-1.5	44.7µM*	?	8.1%	-8.1
O=[N+]([O-])c1cc(C(F)(F)F)cc([N+](=O)[O-])c1NCCNC(=S)Nc1cccc(F)c1	-25.0%	-13.0	17.8µM*	39.8µM*	2.5%	-22.2
Clc1cc(NCc2cccs2)ccc1N1CCOCC1	-22.6%	-15.9	50.1µM*	?	2.6%	-19.9
N#CC1=C(c2ccccc2)/C(=C/c2ccccc2)OC1=O	?	5.1	22.4µM*	?	8.1%	2.7
COc1ccc(CC(N)c2csc(Nc3cc(NCc4ccco4)ncn3)n2)cc1 (stereo unspecified)	nt	-73.5*	nt	nt	nt	-65.2*
N[C@H](Cc1ccc(O)cc1)C(=O)O	nt	nt	nt	nt	-1.2%	nt
